Screens deposited in PubChem BioAssay by National Center for Advancing Translational Sciences (NCATS).
An excerpt weighted towards active compounds, which were near 2.1% of everything screened.
Abeta rescue: A-beta toxicity reversal in yeast; Potency, µM (titrated, usually from 46.1 µM), actives largely listed as activators; yeast expressing A-beta42, growth rescue, OD600, 48 h; response scale: 0% DMSO, 100% iron-clioquinol control; hit rate 0.063% among 410,000; note: nearly all actives have a fitted effect of over 55% in size
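Growth rescue measured by 600 nm absorbance after 48 h yeast culture at 30 C with compound. Values normalized between DMSO and an equimolar ferric chloride plus clioquinol control.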
aSyn yeast inh: alpha-synuclein toxicity inhibition in yeast; Yeast expressing alpha-synuclein, growth rescue, BacTiter-Glo, 24 h; Potency, µM (series often up to 46.1 µM), usual class: activators; hit rate 0.14% among 370,000; AID 652106; note: nearly all actives have a fitted effect of over 65% in size
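Readout is rescue of growth in alpha-synuclein-expressing yeast, so inhibitors of toxicity appear as activators. Growth after 24 hr at 30 deg C in galactose medium is quantified by luminescence.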
FUS yeast rescue: suppressors of FUS proteinopathy in yeast | S. cerevisiae FUS-expressing, growth rescue, OD600, 24 h | Potency, µM (series often up to 76.6 µM), usual class: activators | hit rate 0.24% among 390,000; note: nearly all actives have a fitted effect of over 55% in size
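Cultures pregrown in 2.5% raffinose medium are shifted to minimal medium containing 2% galactose to express toxic FUS. Compounds are tested at several concentrations. After 24hr at 30C, growth is quantified at 600 nm absorbance.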
TDP-43 yeast inh: rescues yeast growth from TDP-43 toxicity; TDP-43 expressing yeast growth rescue, BacTiter-Glo, 24 h; Potency, µM (titrated, usually from 46.1 µM), most hits filed as activators; hit rate 1.8% among 410,000; AID 652104; note: nearly all actives have a fitted effect of over 50% in size
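Luminescence from BacTiter-Glo reports growth of TDP-43-expressing yeast after 24 hr at 30 deg C with compound. Cells were raffinose-pregrown to mid-log, then seeded in galactose medium at OD600=0.02.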
Of the large screens only hits and unclear results are named; the others gave an inactive call. Calls come from the whole dose curve; as a rule, active = well fitted curve in the direction sought with a large enough effect; inconclusive = small, poorly fitted or top-dose-only effect, or another doubt; inactive = no such curve, though single readings can be large; an effect the other way counts as inactive or inconclusive.

Cc1ccc(CN(Cc2cccn2-c2nnc(N3CCCC3=O)s2)C(=O)Nc2ccccc2Cl)cc1	FUS yeast rescue 35µM (no result: aSyn yeast inh)
O=C(NCc1ccccc1F)c1ccc2c(c1)OCCO2	Abeta rescue inconclusive, TDP-43 yeast inh 14.1µM
Cc1cccc(C)c1NC(=O)CN(C)S(=O)(=O)c1ccc2[nH]c3c(c2c1)CCCC3	none (no result: aSyn yeast inh)
CCOc1ccc(Nc2ncnc3c2nc2n3CCCCC2)cc1	TDP-43 yeast inh 12.6µM (no result: aSyn yeast inh)
NS(=O)(=O)c1ccc(Nc2ccc3nonc3c2[N+](=O)[O-])cc1	none
COc1ccc(NC(=O)c2csc3c2CCCCC3)cc1	none (no result: aSyn yeast inh)
CC(=O)Nc1cccc(-c2csc(Nc3ccc(Cl)cn3)n2)c1	TDP-43 yeast inh 22µM
COc1ccc2c(c1)CCCC2NS(=O)(=O)OCC(Cl)(Cl)Cl (stereo unspecified)	TDP-43 yeast inh 35.5µM
CC(C)(C)OC(=O)NCCCCCc1nnc(SCc2ccccc2)o1	TDP-43 yeast inh 35.5µM
COc1cc(-c2nnc(-c3ccccc3)o2)cc(OC)c1OC	none
CCOc1ccc(/C=N/NS(=O)(=O)c2ccc(C)cc2)cc1OC	none
Cc1cc(C)c2nc(NNC(=O)c3ccc(S(=O)(=O)N4CC(C)CC(C)C4)cc3)sc2c1 (stereo unspecified)	TDP-43 yeast inh 5µM
CNC(=O)C(=O)Nc1ccc2c(c1)N(S(=O)(=O)c1cccs1)CCC2	TDP-43 yeast inh 15.8µM
CC1=C(C(=O)N(C(C)C)C(C)C)CC(CC(=O)NCc2cccc3ccccc23)C(=O)N1Cc1ccc(F)cc1 (stereo unspecified)	aSyn yeast inh inconclusive, FUS yeast rescue 17.8µM
O=C(NC1CCCCN(Cc2ccc(OC(F)(F)F)cc2)C1=O)c1ccc(F)c(F)c1 (stereo unspecified)	none (no result: Abeta rescue, aSyn yeast inh, TDP-43 yeast inh)
CCCCCCCCc1nc(=S)[nH][nH]1	TDP-43 yeast inh 12.6µM
C/C=C/c1ccc(O)c(OC)c1	none
CC(=O)Nc1ccc(-c2csc(Nc3ccc(Cl)cn3)n2)cc1	none
Cc1ccc(CNC(=O)COc2cc(O)c3c(c2)OC(C)(C)CC3=O)cc1	FUS yeast rescue inconclusive, TDP-43 yeast inh 12.6µM
O=S(=O)(NCc1ccc(F)cc1)c1ccc(Br)cc1Br	aSyn yeast inh 20µM, TDP-43 yeast inh 22µM
Cc1ccc([C@H]2C(C(=O)O)=CC[C@@H](c3cccc(Cl)c3)N2S(=O)(=O)c2ccc(C)cc2)cc1	none
CC(C)n1c(SCC(=O)Nc2ccc(F)cc2)nc2c(oc3ccccc32)c1=O	TDP-43 yeast inh 20µM (no result: aSyn yeast inh)
CCCCN1C[C@H](c2ccc(OC)cc2)[C@@H](CC(=O)Nc2ccc(Br)cc2)C1=O	none
COc1ccc(OCCSc2nnc3sc4ccccc4n23)cc1	TDP-43 yeast inh 16µM
Cc1n[nH]c(C)c1N=Nc1ccc(Br)cc1	TDP-43 yeast inh 3.5µM
FC(F)(F)c1ccc(Sc2n[nH]c(C(F)(F)F)n2)nc1	none
Cc1noc2ncnc(Sc3ccc(Br)cc3)c12	TDP-43 yeast inh 5.6µM
COc1cc(C2(C)SCCCS2)cc(OC)c1OC	none
CC(C)(C)OC(=O)NCCc1nnc(SCc2cccc(Cl)c2)o1	none
O=c1cc(-c2ccc(C3CCCCC3)cc2)[nH][nH]1	TDP-43 yeast inh 18µM
COc1cccc(C2=NO[C@@H]3C(=O)N(c4ccc5c(c4)OCCO5)C(=O)[C@H]23)c1OC	none
COc1cc(Cl)nn(-c2ccccc2)c1=O	none (no result: FUS yeast rescue)
Cc1ccc(N/C(C(Cl)=C(Cl)Cl)=C(/Cl)[N+](=O)[O-])c(C)c1	TDP-43 yeast inh 13µM
Cc1c(NC(=O)c2cc(-c3ccc(F)cc3)nc3ccccc23)c(=O)n(-c2ccccc2)n1C	none
COc1ccc(C(=O)c2cn(Cc3ccccc3OC)c3cc4c(cc3c2=O)OCO4)cc1	none (no result: aSyn yeast inh)
COc1ccc2c(c1)C(=NO)c1cc(OC)ccc1-2	TDP-43 yeast inh 11µM
CC(C)CC1C(=O)N(Cc2cn(CCC3OCCCO3)nn2)CCS(=O)(=O)N1Cc1ccc(-c2ccccc2)cc1 (stereo unspecified)	FUS yeast rescue inconclusive
Fc1cc(Br)ccc1Nc1c2c(nc3nc(-c4cccs4)nn13)CCCC2	TDP-43 yeast inh 20µM (no result: aSyn yeast inh)
